Data on 8 compounds can be found in PubChem BioAssay (NCATS).

Values without a mark were called inactive. Inconclusive results are not listed. Calls of active or inactive are those of the source. Unless noted, calls follow the shape of the dose curve; as a rule, active = well fitted curve in either direction with a large enough effect (not every such curve was filed as active); inconclusive = small, poorly fitted or top-dose-only effect, or another doubt; inactive = flat fitted curve, though single readings scatter.

Assay [1] deals with Lysosomal acid glucosylceramidase (Homo sapiens) (UniProt P04062). The experiment in a line: Glucocerebrosidase-p2 (AID 348; in the data active = potency below about 10 µM; also: potency is read from the fitted curve at half-maximal effect). Particulars: purified GBA, blue fluorogenic substrate, 40 min. In short, it runs like this: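 Normal human glucocerebrosidase (0.2 nM) with blue fluorogenic substrate (80 uM final) in citrate/phosphate pH 5.9 with 10mM sodium taurocholate, 0.01% tween-20; 40 min RT, NaOH/glycine stop; fluorescence Ex 365/Em 440; AC50 from a titration from 0.6 nM upwards.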
Chain of Lysosomal acid glucosylceramidase (Homo sapiens) (P04062 whole entry, looked up): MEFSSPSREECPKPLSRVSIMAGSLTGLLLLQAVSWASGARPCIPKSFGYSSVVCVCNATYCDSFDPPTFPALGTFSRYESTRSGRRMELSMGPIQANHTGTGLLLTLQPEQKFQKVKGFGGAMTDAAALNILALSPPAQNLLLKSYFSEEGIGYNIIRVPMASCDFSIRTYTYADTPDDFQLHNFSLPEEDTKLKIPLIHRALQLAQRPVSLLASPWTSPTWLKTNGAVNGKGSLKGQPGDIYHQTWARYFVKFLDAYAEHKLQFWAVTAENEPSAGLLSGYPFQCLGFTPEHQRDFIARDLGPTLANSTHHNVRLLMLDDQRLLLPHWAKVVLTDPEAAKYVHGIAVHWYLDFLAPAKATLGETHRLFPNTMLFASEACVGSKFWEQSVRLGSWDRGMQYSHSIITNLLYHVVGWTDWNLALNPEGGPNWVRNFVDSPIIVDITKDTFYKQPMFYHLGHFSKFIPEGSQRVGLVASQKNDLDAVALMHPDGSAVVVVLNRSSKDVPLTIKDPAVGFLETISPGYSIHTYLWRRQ

Assay [2] in a line: AP1 Signaling Pathway (AID 357).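 Also: ME-180 reporter cells stimulated with EGF at its EC50 level; % is scaled to controls: 0 for no effect and ±100 for the full control effect.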 To be noted: ME-180 AP-1-bla reporter, EGF-induced, beta-lactamase ratio, 5 h; at 7.69 µM (top of the series) unless noted. The method, boiled down:
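A ratiometric CCF4 readout (405 nm excitation; 460 and 530 nm emission) quantified AP-1-driven beta-lactamase in ME-180 cells after 5 h with compound and EC50 EGF; AC50 values were derived for activators and inhibitors.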

Assay [3] addresses Cytochrome P450 1A2 (Homo sapiens) (UniProt P05177). In words: p450-cyp1a2 (AID 410; calls by dose curve; also: potency is read from the fitted curve at half-maximal effect;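 as to activity change, negative = inhibition: -100% = full effect of reference inhibitor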). Particulars: recombinant CYP1A2, luciferin-ME demethylation, luminescence; series mostly up to 11.4 µM. In short, it runs like this:
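Read-out is luminescence from luciferin produced by CYP1A2 demethylation of Luciferin-ME (100uM, at Km). Detection reagent stopped the 60 min NADPH-dependent reaction; signals were normalized to 57 uM furafylline.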

Assay [4] is described as follows: NFAT Signaling Pathway (AID 444).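 Also: carbachol stimulus at about its EC50 of 1 µM final; % is scaled to controls: 0 for no effect and ±100 for the full control effect.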 To be noted: Jurkat NFAT-bla M1, carbachol, beta-lactamase ratio, 5 h; at 7.69 µM (top of the series) unless noted. In short, it runs like this:
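Read-out: CCF4 FRET ratio (460 nm/530 nm) after 1 h RT dye loading, used for %activity and AC50 from titration series. Cells: Jurkat NFAT-β-lactamase/M1 line, treated with compound plus 1 uM carbachol for 5 h, 37 °C.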

Assay [5] addresses Glucocorticoid receptor (Homo sapiens) (UniProt P04150). The experiment in a line: GR-GFP Redistribution (AID 450;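 active = compounds whose dose series gives a full or clear partial fitted curve of increased nuclear translocation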; also: potency is read from the fitted curve at half-maximal effect). To be noted: U2OS GR-GFP nuclear translocation, laser cytometry, 2 h.
Assay [6] shares this target. In words: GR-EFC Redistribution (AID 451; calls by dose curve; also: potency is read from the fitted curve at half-maximal effect). To be noted: CHO-K1 GR-EFC translocation, beta-gal luminescence, 2 h. In short, it runs like this: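 Translocation of GR-ED fusion to nuclear EA restores b-gal, read by luminescence after 1 h room-temperature detection. Engineered CHO-K1 biosensor cells, 1,000/well, exposed 2 h at 37 C to titrations up to 46 uM final.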
Assay [7] has as its target Mitogen-activated protein kinase 10 (Mus musculus) (UniProt Q61831). The experiment in a line: JNK3 AlphaScreen Assay (AID 530).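 Also: kinase came from lysate of stimulated human HepG2 cells; signal reports phosphorylation of biotinylated GST-cJun 1-79 at Ser73 with 10 µM ATP; % is scaled to controls: 0 for no effect and ±100 for the full control effect.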 To be noted: JNK3 lysate, c-Jun phosphorylation; series mostly up to 11.4 µM. In short, it runs like this: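 Kinase buffer: 20 mM Tris-HCl pH 7.6, 10 mM MgCl2, 1 mM DTT, 0.1 mM Na3VO4, 0.01% Tween-20; ATP 10 uM. Substrate biotin-GST-cJun(1-79), enzyme from activated HepG2 lysates. Detection by Ser73 phospho-antibody AlphaScreen.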

Assay [8] addresses 3',5'-cyclic-AMP phosphodiesterase 4B (Homo sapiens) (UniProt Q07343). In words: qHTS Assay for Inhibitors of PDE-IV (AID 607; active = well fitted activation curve with a large enough effect in the main read-out, with a control signal flat, not every such curve was filed as active; also: % of control where 0% means no effect). To be noted: HEK293 ACTOne CNG channel cells, membrane potential fluorescence; series mostly up to 22.9 µM. The method, boiled down:
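ACTOne HEK293 cells carry a modified cAMP-gated CNG channel and express endogenous PDE4; plated 1000 cells/well, compounds up to 22.9 uM final. Membrane-potential dye fluorescence (ex 535/em 590) was read; parental cells received 10 uM forskolin + 100 uM RO 20-1724.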
(In general: qHTS replaces the single test concentration by a dilution series.)

Assay [9] concerns the target Cytochrome P450 2D6 (Homo sapiens) (UniProt P10635). The experiment in a line: qHTS Assay for Inhibitors and Substrates of Cytochrome P450 2D6 (AID 891; active = well fitted curve in the direction sought with a large enough effect; an effect the other way counts as inactive or inconclusive; also: potency is read from the fitted curve at half-maximal effect; nearly all actives have a fitted effect of over 60% in size). To be noted: recombinant CYP2D6, luciferin-ME EGE luminescence; series mostly up to 11.4 µM. In short, it runs like this:
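Luminescent read-out of luciferin formed by 5 nM human CYP2D6 demethylating 30 uM Luciferin-ME EGE (Km level) over 60 min at room temperature after NADPH regeneration addition. Data normalized to full inhibition by 1.43 uM quinidine.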

Assay [10] deals with Cytochrome P450 3A4 (Homo sapiens) (UniProt P08684). The experiment in a line: qHTS Assay for Inhibitors and Substrates of Cytochrome P450 3A4 (AID 884; active = well fitted curve in the direction sought with a large enough effect; an effect the other way counts as inactive or inconclusive; also: potency is read from the fitted curve at half-maximal effect; nearly all actives have a fitted effect of over 50% in size). Particulars: recombinant CYP3A4, Luciferin-PPXE luminescence; series mostly up to 57.1 µM. The method, boiled down: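 Luminescent readout of luciferin produced by CYP3A4 (20 nM) dealkylation of Luciferin-PPXE, 25 uM (its KM). NADPH-driven reaction ran 60 min at RT after 10 min compound preincubation; data scaled to 57 uM ketoconazole as 100% inhibition.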
Chain of Cytochrome P450 3A4 (Homo sapiens) (P08684 whole entry, looked up): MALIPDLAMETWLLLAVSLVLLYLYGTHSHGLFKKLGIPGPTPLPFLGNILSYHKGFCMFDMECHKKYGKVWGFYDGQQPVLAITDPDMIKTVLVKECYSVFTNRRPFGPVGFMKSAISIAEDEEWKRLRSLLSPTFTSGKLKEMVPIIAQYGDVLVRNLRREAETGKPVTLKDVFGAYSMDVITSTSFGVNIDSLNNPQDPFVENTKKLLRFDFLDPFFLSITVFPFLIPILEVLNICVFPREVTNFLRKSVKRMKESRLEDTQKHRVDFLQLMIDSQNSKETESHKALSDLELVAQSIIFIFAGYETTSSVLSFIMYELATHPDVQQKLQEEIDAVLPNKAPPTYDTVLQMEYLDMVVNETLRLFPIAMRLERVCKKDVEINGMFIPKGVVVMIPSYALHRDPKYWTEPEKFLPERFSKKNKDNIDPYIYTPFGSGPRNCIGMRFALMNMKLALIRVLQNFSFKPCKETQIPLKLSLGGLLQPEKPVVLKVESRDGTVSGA

Assay [11] shares this target. The experiment in a line: qHTS Assay for Activators of Cytochrome P450 3A4 (AID 885; active = well fitted curve in the direction sought with a large enough effect; an effect the other way counts as inactive or inconclusive; also: nearly all actives have a fitted effect of over 65% in size). Particulars: recombinant CYP3A4, Luciferin-PPXE luminescence, 60 min; series mostly up to 11.4 µM. In short, it runs like this: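 CYP3A4 activity: Luciferin-PPXE O-dealkylation, 25uM substrate, 200mM KPO4, RT throughout. Read-out is luciferase luminescence; higher values reflect activation.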

Assay [12] is described as follows: Stat Signaling Pathway (AID 446).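 Also: ME-180 cervical cancer cells given 40 pM IL-6 alongside compound; SIE-controlled beta-lactamase reporter measured as 460/530 nm FRET emission ratio; % is scaled to controls: 0 for no effect and ±100 for the full control effect.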 Particulars: ME-180 (cervical carcinoma) SIE beta-lactamase reporter, IL-6 stimulated, 5 h; at 7.69 µM (top of the series) unless noted. The method, boiled down: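 Compound effects on IL-6-induced STAT reporter activity were measured in ME-180 cells. After overnight culture, cells were co-treated with 40 pM IL-6 for 5 hrs before beta-lactamase substrate loading at room temperature.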

Assay [13] has as its target Cytochrome P450 2C9 (Homo sapiens) (UniProt P11712). In words: qHTS Assay for Inhibitors and Substrates of Cytochrome P450 2C9 (AID 883; active = well fitted curve in the direction sought with a large enough effect; an effect the other way counts as inactive or inconclusive; also: potency is read from the fitted curve at half-maximal effect; nearly all actives have a fitted effect of over 60% in size). Particulars: recombinant CYP2C9, luciferin-H luminescence, 60 min; series mostly up to 11.4 µM. In short, it runs like this:
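Turnover of Luciferin-H (100uM, KM) by 10nM human CYP2C9 was measured over 60 min at 37C with NADPH regeneration; inhibitors and some substrates reduce luminescence. Data normalized to sulphaphenazole 57uM.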

Chain of Cytochrome P450 1A2 (Homo sapiens) (P05177 whole entry, looked up): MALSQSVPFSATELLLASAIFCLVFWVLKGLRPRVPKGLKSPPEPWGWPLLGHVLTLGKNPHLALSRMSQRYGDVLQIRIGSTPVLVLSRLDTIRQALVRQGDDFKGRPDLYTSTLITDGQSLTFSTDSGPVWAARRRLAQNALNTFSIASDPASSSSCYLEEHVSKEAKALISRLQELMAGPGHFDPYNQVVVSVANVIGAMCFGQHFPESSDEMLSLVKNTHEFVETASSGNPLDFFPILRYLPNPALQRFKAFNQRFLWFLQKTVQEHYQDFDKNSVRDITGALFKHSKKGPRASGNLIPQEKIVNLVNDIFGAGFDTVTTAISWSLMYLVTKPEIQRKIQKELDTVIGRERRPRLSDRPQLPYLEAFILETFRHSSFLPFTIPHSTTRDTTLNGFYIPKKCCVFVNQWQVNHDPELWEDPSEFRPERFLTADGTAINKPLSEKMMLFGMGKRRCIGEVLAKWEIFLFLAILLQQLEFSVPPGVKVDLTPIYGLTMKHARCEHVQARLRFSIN
Chain of Glucocorticoid receptor (Homo sapiens) (P04150 whole entry, looked up, the tested form may be a part): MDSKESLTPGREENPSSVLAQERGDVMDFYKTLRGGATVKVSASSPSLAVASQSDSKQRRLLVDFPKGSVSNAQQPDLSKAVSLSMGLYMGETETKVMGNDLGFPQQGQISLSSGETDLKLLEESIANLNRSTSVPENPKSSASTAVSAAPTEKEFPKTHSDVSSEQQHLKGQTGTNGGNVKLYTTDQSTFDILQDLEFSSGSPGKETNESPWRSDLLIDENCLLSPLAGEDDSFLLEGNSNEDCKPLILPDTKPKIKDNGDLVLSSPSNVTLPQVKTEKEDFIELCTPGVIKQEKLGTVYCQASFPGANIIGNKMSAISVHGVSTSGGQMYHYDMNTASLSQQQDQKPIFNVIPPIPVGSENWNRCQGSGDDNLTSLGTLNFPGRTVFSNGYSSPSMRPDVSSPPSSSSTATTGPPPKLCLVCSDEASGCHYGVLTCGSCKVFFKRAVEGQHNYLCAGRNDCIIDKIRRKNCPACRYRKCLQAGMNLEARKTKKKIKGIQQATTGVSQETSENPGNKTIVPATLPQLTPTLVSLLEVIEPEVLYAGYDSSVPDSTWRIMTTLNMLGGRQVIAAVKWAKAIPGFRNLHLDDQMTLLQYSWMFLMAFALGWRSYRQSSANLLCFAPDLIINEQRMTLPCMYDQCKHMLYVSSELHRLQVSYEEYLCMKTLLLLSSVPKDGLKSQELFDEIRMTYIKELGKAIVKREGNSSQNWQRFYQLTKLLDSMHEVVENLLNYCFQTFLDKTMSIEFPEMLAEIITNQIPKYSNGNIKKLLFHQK
Chain of 3',5'-cyclic-AMP phosphodiesterase 4B (Homo sapiens) (Q07343 whole entry, looked up): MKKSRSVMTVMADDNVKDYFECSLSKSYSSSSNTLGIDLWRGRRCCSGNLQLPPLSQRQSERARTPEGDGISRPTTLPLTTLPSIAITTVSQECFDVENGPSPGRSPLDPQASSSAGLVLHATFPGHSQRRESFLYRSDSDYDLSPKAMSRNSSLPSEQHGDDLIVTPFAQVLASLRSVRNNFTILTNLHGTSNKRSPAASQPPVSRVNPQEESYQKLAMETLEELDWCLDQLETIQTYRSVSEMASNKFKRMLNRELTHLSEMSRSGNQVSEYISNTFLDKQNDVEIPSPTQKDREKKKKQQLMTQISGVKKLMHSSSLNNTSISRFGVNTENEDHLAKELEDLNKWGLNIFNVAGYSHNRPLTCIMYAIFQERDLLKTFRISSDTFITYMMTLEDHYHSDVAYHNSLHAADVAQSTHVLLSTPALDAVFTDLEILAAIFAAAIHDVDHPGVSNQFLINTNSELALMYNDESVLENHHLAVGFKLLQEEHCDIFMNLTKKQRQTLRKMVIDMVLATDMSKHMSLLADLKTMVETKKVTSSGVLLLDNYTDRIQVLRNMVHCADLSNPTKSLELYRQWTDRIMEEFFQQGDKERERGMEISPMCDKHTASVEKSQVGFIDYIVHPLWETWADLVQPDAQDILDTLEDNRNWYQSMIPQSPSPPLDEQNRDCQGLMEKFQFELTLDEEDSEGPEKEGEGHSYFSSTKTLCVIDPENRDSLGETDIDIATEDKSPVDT
Chain of Cytochrome P450 2D6 (Homo sapiens) (P10635 whole entry, looked up): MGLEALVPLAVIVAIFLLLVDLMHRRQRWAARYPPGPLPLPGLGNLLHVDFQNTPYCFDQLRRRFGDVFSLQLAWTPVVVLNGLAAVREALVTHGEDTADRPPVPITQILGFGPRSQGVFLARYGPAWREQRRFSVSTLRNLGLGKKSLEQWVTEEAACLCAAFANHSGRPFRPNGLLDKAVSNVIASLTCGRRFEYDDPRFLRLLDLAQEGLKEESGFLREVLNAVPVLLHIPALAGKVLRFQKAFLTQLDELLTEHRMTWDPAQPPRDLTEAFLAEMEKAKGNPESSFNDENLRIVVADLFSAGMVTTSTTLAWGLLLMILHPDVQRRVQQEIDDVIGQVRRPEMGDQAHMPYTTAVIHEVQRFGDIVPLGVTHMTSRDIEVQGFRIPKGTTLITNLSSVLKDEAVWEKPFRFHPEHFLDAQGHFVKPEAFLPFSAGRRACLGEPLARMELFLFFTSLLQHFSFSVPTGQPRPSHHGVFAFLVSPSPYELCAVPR
Chain of Cytochrome P450 2C9 (Homo sapiens) (P11712 whole entry, looked up): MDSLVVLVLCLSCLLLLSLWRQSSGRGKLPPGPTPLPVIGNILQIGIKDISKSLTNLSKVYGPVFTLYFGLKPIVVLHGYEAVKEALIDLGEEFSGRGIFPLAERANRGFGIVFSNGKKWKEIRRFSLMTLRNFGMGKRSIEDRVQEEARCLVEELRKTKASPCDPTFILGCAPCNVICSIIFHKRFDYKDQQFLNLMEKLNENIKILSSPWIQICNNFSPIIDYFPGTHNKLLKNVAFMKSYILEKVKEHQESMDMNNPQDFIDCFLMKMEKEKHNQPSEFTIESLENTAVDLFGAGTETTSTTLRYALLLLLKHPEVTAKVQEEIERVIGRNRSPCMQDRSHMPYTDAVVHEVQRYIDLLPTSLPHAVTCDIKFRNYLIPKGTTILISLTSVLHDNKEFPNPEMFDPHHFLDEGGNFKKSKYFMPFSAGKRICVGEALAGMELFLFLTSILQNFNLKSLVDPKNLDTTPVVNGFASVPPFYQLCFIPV

Regarding `O=c1c2ccccc2sc2c(CO)ccc(NCCN3CCCCC3)c12`, the Potency in assay [1] was > 11.4 µM; in assay [3], 1.58 µM (active); in assay [5], > 46 µM; in [6] it was > 9.22 µM; in assay [9], 1.26 µM (active). Besides, the activity change, negative = inhibition in assay [2] is -1.51%; in [4], 27.4%. For the same compound, the Potency entry in [7] and in assay [8] was “inactive” each time.

In the case of `CCNc1ncc2nc(C)c(=O)n(Cc3cccc(OC)c3)c2n1`, the Potency is > 11.4 µM in assay [1]; 3.16 µM (active) in assay [3]; > 9.22 µM in assay [5]; > 46 µM in [6]; 7.94 µM (active) in assay [10]. The activity change, negative = inhibition in [2] is -13.2%; in [4], -2.59%. The Potency entry in [7], in [8] and in assay [11] was “inactive” throughout.

For the compound `O=C(O)/C=C\c1c2ccc(=O)c(O)c-2oc2c(O)c(O)ccc12`, the Potency in [1] was > 11.4 µM; in [5], > 46 µM; in assay [6] it was > 9.22 µM. The results for the activity change, negative = inhibition in [2], in assay [3] and in assay [4] were -8.29%, -19.8% [at 2.29 µM] and 2.25%, respectively. Also, the Potency result in [8] is “inactive”.

With `Cc1c2cc[n+](CCN3CCCCC3)cc2c(C)c2c1[nH]c1ccc(O)cc12`, the Potency was > 11.4 µM in [1], 2.51 µM (active) in [3], > 46 µM in [5] and > 9.22 µM in assay [6]. The activity change, negative = inhibition in assay [2] was 9.2%. Besides, the activity, negative = inhibition in [12] is 17.1%. The Potency result in [7] and in [8] was “inactive” throughout.

Take `CN(C)CCC(=O)[C@@]1(O)CC[C@H]2[C@H]3CC=C4C[C@@H](O)CC[C@]4(C)[C@H]3CC[C@]21C`: the Potency in assay [1] is > 11.4 µM; in assay [5] it was > 46 µM; in [6] it was > 9.22 µM. Besides, the activity change, negative = inhibition in assay [2] is 3.32%. The Potency result in [3], in [7] and in assay [8] was “inactive” throughout. Besides, in assay [12], the activity, negative = inhibition was -18.3%.

Take `O=C(O)C[C@H](S)C(=O)O`: the values for the Potency in assay [1], in [5] and in assay [6] were > 11.4 µM, > 46 µM and > 9.22 µM, respectively. Further, in assay [2], the activity change, negative = inhibition is -3.09%. Also, the Potency entry in assay [3], in assay [7] and in assay [8] was “inactive” throughout. For the same compound, the activity, negative = inhibition in [12] was -8.04%.

Regarding `N#CC(C#N)=NNc1ccc2cn[nH]c2c1`, the Potency in assay [1] is > 11.4 µM; in [3], 1.26 µM (active); in assay [5], > 46 µM; in assay [6] it was > 9.22 µM; in [13], 2.51 µM (active). The activity change, negative = inhibition in assay [2] was 1.21%. Besides, the activity, negative = inhibition in assay [12] was -12%. The Potency entry in assay [7], in [8] and in [11] was “inactive” throughout.

With `Cc1ncn(-c2ccccc2O)c1C`, the Potency is > 11.4 µM in assay [1], 0.794 µM (active) in assay [3], > 46 µM in [5] and > 9.22 µM in [6]. In addition, the activity change, negative = inhibition in assay [2] was 4.1%. In addition, in assay [12], the activity, negative = inhibition was 6.2%. For the same compound, the Potency result in assay [7] and in [8] was “inactive” in each case.
